{"source": "PubChem BioAssay (NCI)", "note": "This is part of a sample that, as a whole, favours compounds with a hit. Of some 79,000 tested, about 15% had one in any assay. The source made the active and inactive calls. Rule as the data show it: active = growth inhibition above about 70%; inactive = the rest. Where a SMILES comes first, the peptide text is derived from it.", "data": [{"assay": "NCI Yeast Anticancer Drug Screen. Data for the rad50 strain (AID 155);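 also: 0% = growth of vehicle-only cultures of the same strain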", "settings": "S. cerevisiae rad50 strain growth inhibition; at 50.0 µM; active compounds read high", "how_it_was_run": "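Cells are treated with compound, grown, and their growth is then scored against vehicle-only cultures of the same repair-deficient yeast strain.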", "values": [{"compound": "CCOC(=O)NC(C)=O", "growth inhibition": "-10.4% (inactive)"}, {"compound": "Cc1n[nH]c(=S)n1NC=O", "growth inhibition": "-12.3% (inactive)"}, {"compound": "CCCC(C)C(=O)O", "note": "(stereo not given)", "growth inhibition": "23.1% (inactive)"}, {"compound": "CCCCCCCCCCCCCCCCCCNC1=C(C)C(=O)C(NCCCCCCCCCCCCCCCCCC)=C(OCC)C1=O", "growth inhibition": "2.7% (inactive)"}, {"compound": "COc1cc(O)c(C(=O)CC(C)=O)c(OC)c1", "growth inhibition": "-14.9% (inactive)"}, {"compound": "Cc1ccc(C(=O)c2c[nH]c(=O)[nH]c2=O)cc1", "growth inhibition": "9.45% (inactive)"}, {"compound": "CC(=O)c1cc2c(Br)cccc2oc1=O", "growth inhibition": "-38% (inactive)"}, {"compound": "CC1N=C(c2ccccc2)SC1C", "note": "(stereo not given)", "growth inhibition": "-14.2% (inactive)"}, {"compound": "C/C(=N\\N=C(\\Cc1ccccc1)c1ccccc1)c1ccccc1", "growth inhibition": "1.7% (inactive)"}, {"compound": "CC(C)CC(NC(=O)C(CCC(=O)O)NC(=O)CNC(=O)CNC(=O)C(CO)NC(=O)C(CC(C)C)NC(=O)C(NC(=O)C(CO)NC(=O)C(C)NC(=O)C(CCCNC(=N)N)NC(=O)C(C)NC(=O)CN)C(C)C)C(=O)NC(CC(=O)O)C(=O)NC(CCCNC(=N)N)C(=O)NC(Cc1c[nH]c2ccccc12)C(=O)NC(Cc1ccc(O)cc1)C(N)=O", "note": "(stereo not given) (H-GARASVLSGGELDRWY-NH2; configuration not given here)", "growth inhibition": "21.4% (inactive)"}, {"compound": "COc1ccc(C(C)=O)cc1CCCOC(C)=O", "growth inhibition": "-0.7% (inactive)"}, {"compound": "COCc1ccc(C(C)(C)CC(C)(C)C)cc1", "growth inhibition": "32.6% (inactive)"}, {"compound": "CSc1nc(NN)c([N+](=O)[O-])c(SC)n1", "growth inhibition": "-7.55% (inactive)"}, {"compound": "O=c1oc2c(ccc3ccccc32)c(O)c1-c1cccc2ccccc12", "growth inhibition": "99.2% (active)"}, {"compound": "CCOC1=C/C(=N\\NC(N)=O)CCC1", "growth inhibition": "9.35% (inactive)"}, {"compound": "CCSc1cccc(C(=O)O)c1", "growth inhibition": "-23.1% (inactive)"}, {"compound": "NC(=O)N/N=C1\\CCCC(OC(=O)c2ccccc2)CC1", "note": "(stereo not given)", "growth inhibition": "2.85% (inactive)"}, {"compound": "CS(=O)(=O)OC1COCOC1C1OCOCC1OS(C)(=O)=O", "note": "(stereo not given)", "growth inhibition": "7.8% (inactive)"}, {"compound": "CCCCCCCCCCCCCCCC/C(C(=O)OC)=C(/O)C(=O)OCC", "growth inhibition": "-4.7% (inactive)"}, {"compound": "CC(=O)OC1CCC2(C)C(CCC3(C)C2CCC2C4C5OC(=O)C4(CCC5(C)C)CCC23C)C1(C)C", "note": "(stereo not given)", "growth inhibition": "-13% (inactive)"}, {"compound": "CCOC(CN(C)C)OCC", "growth inhibition": "8.6% (inactive)"}, {"compound": "NS(=O)(=O)c1ccc(N2C(=O)C3C(C2=O)C2(Cl)C(Cl)=C(Cl)C3(Cl)C2(Cl)Cl)cc1", "note": "(stereo not given)", "growth inhibition": "-6.4% (inactive)"}, {"compound": "Nc1nc(N)c(N=Nc2ccc(S(=O)(=O)O)cc2)c(N)n1", "growth inhibition": "-5.35% (inactive)"}, {"compound": "CC(=O)N(C)C", "growth inhibition": "-9.9% (inactive)"}, {"compound": "N#CCCOCC(OCCC#N)C(OCCC#N)C(OCCC#N)C(COCCC#N)OCCC#N", "note": "(stereo not given)", "growth inhibition": "-9.85% (inactive)"}, {"compound": "O=S(=O)(O)C(O)c1ccccc1", "note": "(stereo not given)", "growth inhibition": "1.25% (inactive)"}, {"compound": "O=C(Nc1ccc2c(c1)Cc1cccc(F)c1-2)C(F)(F)F", "growth inhibition": "4.7% (inactive)"}, {"compound": "COc1ccc(Br)cc1C1SCC(=O)N1c1nncs1", "note": "(stereo not given)", "growth inhibition": "12% (inactive)"}, {"compound": "CCOC(=O)c1ccc(-c2ccccc2)cc1", "growth inhibition": "-44.2% (inactive)"}, {"compound": "OC(Cc1cccnc1)(c1ccccc1)c1ccccc1", "growth inhibition": "-0.3% (inactive)"}, {"compound": "CC(CCC(=O)O)[C@H]1CCC2[C@@H]3CC[C@@H]4CC(O)CC[C@]4(C)C3CC[C@@]21C", "note": "(stereo not given in full)", "growth inhibition": "-31.1% (inactive)"}, {"compound": "O=C(NO)c1ccccc1O", "growth inhibition": "27.2% (inactive)"}, {"compound": "CC(C)NC(=O)N(C(=O)C(F)(F)F)C(C)C", "growth inhibition": "-0.95% (inactive)"}, {"compound": "CCN(CC)CCN(CCN(CC)CC)c1c(OC)cccc1OC", "growth inhibition": "5.8% (inactive)"}, {"compound": "Cc1cc(C)c(C)c(C(=O)OC(C)C)c1C", "growth inhibition": "2.7% (inactive)"}, {"compound": "CCOC(=N)Cc1ccccc1", "growth inhibition": "3.7% (inactive)"}, {"compound": "Cc1cc(C)c(N(C)C(=O)CCC(=O)O)c(Br)c1", "growth inhibition": "3.1% (inactive)"}, {"compound": "COc1ccc(NC(=S)NN)cc1", "growth inhibition": "2.95% (inactive)"}, {"compound": "NNC(=O)C1CCC(=O)N1S(=O)(=O)c1ccccc1", "note": "(stereo not given)", "growth inhibition": "-14% (inactive)"}, {"compound": "COc1cc(C2c3cc4c(cc3OC(NNC(N)=S)C2C)OCO4)cc(OC)c1OC", "note": "(stereo not given)", "growth inhibition": "-4% (inactive)"}]}]}
